The sample as a whole holds a higher share of hits than the screen did.
ERK EGF block: EGF-driven ERK pathway inhibition. Potency, µM (series often up to 11.5 µM), hits mostly inhibitors. HEK293-V1b, EGF-stimulated phospho-ERK AlphaScreen. 130,000 tested, 0.41% active; active = well fitted inhibition curve with a large enough effect; note: nearly all actives have a fitted effect of over 55% in size
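HEK293 cells stably expressing V1b receptor, serum-reduced (1% FBS) overnight, got compound for 30 min at 37C, then 25 nM EGF for 5 min. Lysate phospho-ERK read by AlphaScreen SureFire; AC50 from Hill fits.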
Large screens that a line does not name were inactive.

CCCCCCCCCC(=O)NC(CN1CCOCC1)[C@H](O)c1ccccc1 (stereo not given in full)	none
O=C(c1cc(C(F)(F)F)cc(C(F)(F)F)c1)N1CCC2(CCCN(Cc3ccccc3)C2)CC1	none
COc1cccc2[nH]c3c(=O)n(CCCN4CCOCC4)cnc3c12	none
Cc1csc2ncnc(N3CCN(C(=O)Nc4ccc(OC(F)(F)F)cc4)CC3)c12	ERK EGF block 28µM
O=C(O)c1ccc(COc2ccccc2/C=C2\NC(=O)N(Cc3ccccc3)C2=O)cc1	none
Cc1noc(C)c1C(=O)N1CCC2(CCCN(c3ncccn3)C2)CC1	none
Cc1csc2c(N3CCN(C(=S)Nc4ccc(C(F)(F)F)cc4)CC3)ncnc12	none
NCC1O[C@@H](O[C@@H]2C(O)[C@H](O[C@H]3OC(CO)C(O)C(N)C3O)[C@@H](N)C[C@H]2N)C(N)C(O)C1O (stereo not given in full)	none
CC1=NN(CCC#N)C(=O)/C1=C/c1ccc(N(C)C)cc1	none
COC(=O)C1=C(C)NC(C)=C([N+](=O)[O-])[C@@H]1c1ccccc1C(F)(F)F	none
CCCC[C@@H]1C[C@H]1C(NC(=O)c1ccccc1)c1ccc(C(=O)OC)cc1 (stereo not given in full)	none
COC(=O)C/C=C1\c2ccc3c(c2[C@@H](OC)[C@@H]1C)OCO3	none
COC(=O)[C@@]1(Cc2ccc(OC)cc2)[C@H]2c3cc(C(=O)N4CCCC4)n(CCc4c[nH]c5ccc(OC)cc45)c3C[C@H]2CN1C(=O)c1ccccc1	none
CCCC[P+](CCCC)(CCCC)Cc1ccc(NC(=O)[C@@H](Cc2ccc3ccccc3c2)NC(=NC2CCCCC2)NC2CCCCC2)cc1	none
CC1=NN(c2ccccc2)C(=O)/C1=C\C=C\c1ccccc1	ERK EGF block 25.1µM
COc1ccc2[nH]c3c(N4CCc5ccccc5C4)ncnc3c2c1	ERK EGF block 32µM
CC(=O)ON(C(C)=O)S(=O)(=O)c1ccc(Cl)cc1	none
Cn1cccc1C(=O)N1CCC2(CCN(C(=O)Nc3ccccc3)CC2)CC1	none
CN(C)c1ncc2nc(CCc3ccccc3)c(=O)n(C[C@H]3CCCO3)c2n1	none
Cc1ccc(NC(=O)c2ccncc2)cc1S(=O)(=O)N(C)C	none
Cc1ccc(NCCC(=O)c2ccccc2)cc1Cl	none
C=C1C[C@@]23C[C@]1(O)CC[C@@H]2[C@]12C=C[C@@H](O)[C@](C)(C(=O)O1)[C@H]2[C@H]3C(=O)O	none
COc1cc(/C=C/C(=O)N2CCCCC2=O)cc(OC)c1OC	none
N[C@H](C(=O)O)[C@@H]1C[C@@H]1C(=O)O	none
CN(C)S(=O)(=O)c1cccc(-c2csc(N/N=C/c3ccco3)n2)c1	ERK EGF block 22.4µM
N#C/C(=C\c1ccncc1)c1nc2c(s1)CCCC2	none
CCN(CC)S(=O)(=O)c1cccc(C(=O)c2c(C)cc3ccccn23)c1	none
Nc1nc(-c2ccccc2)c(N=Nc2ccccc2Cl)s1	ERK EGF block 17.8µM
NCC1O[C@@H](OC2C(N)C[C@H](N)[C@@H](O[C@H]3OC(CO)C(O)C(N)C3O)C2O)C(N)C(O)C1O (stereo not given in full)	none
CCN(CC)CCn1c(=N)n(CC(O)COc2ccccc2)c2ccccc21 (stereo not given)	none
COc1cccc(Nc2nc3ccc(OC)cc3s2)c1	none
CC(=O)N[C@H](Cc1c[nH]c2ccccc12)C(N)=O	none
COC(=O)c1ccccc1NC(=O)CSc1ncn[nH]1	none
Cc1noc(C)c1-c1ccc2ncnc(N(C)Cc3ccco3)c2c1	none
COc1ccccc1N1C(=O)C2CCC(c3ccccc3)CC2C1=O (stereo not given)	none
O=C(Nc1ccc(OC(F)(F)F)cc1)c1ccc(-n2cncn2)nc1	none
Cc1[nH]c(=O)[nH]c(=O)c1CSCC(=O)OCC(=O)Nc1ccccn1	none
Cc1cccc(NC(=O)CSc2ccc(C(N)=O)cc2[N+](=O)[O-])c1C	none
Cc1cc(C(C)(C)C)ccc1OCCCCN1CCCC1	none
O=C1C(Cl)=C(N2CCC(C(=O)O)CC2)C(=O)c2ccccc21	none
COc1ccc2c(c1-c1c3c(cc(Br)c1OC)CCCC3)CCCC2	none
CN1/C(=C\C(=O)c2cccnc2)C(C)(C)c2ccccc21	none
O=c1cnc2cnc(Oc3ccccc3)nc2n1CCc1ccccc1	none
Cc1ccc(O)c(C(=O)c2cc(C#N)c(=O)n(Cc3ccccc3)c2)c1	none
O=Cc1s/c(=N\S(=O)(=O)c2ccccc2)n(CCCCl)c1Cl	ERK EGF block 22.4µM
COc1ccc(Nc2ccncc2[N+](=O)[O-])cc1	none
Cc1ccccc1OCC(O)Cn1c(=N)n(Cc2ccccc2)c2ccccc21 (stereo not given)	ERK EGF block 31.6µM
CCC1CN2CCC1CC2[C@@H](NC(=S)Nc1cc(C(F)(F)F)cc(C(F)(F)F)c1)c1cccc2ccc(OC)cc12 (stereo not given in full)	none
O=C(O)c1ccc(COc2ccccc2/C=C2\NC(=O)N(Cc3ccccc3F)C2=O)cc1	none
Cc1c(C)n(CC(O)CNCCO)c2ccccc12 (stereo not given)	none
N#Cc1cccnc1N1CCC(C(N)=O)CC1	none
O=C(Nc1ccc(C(=O)Nc2ccc(C(=O)Nc3ccc(S(=O)(=O)O)c4cc(S(=O)(=O)O)cc(S(=O)(=O)O)c34)cc2)cc1)Nc1ccc(C(=O)Nc2ccc(C(=O)Nc3ccc(S(=O)(=O)O)c4cc(S(=O)(=O)O)cc(S(=O)(=O)O)c34)cc2)cc1	none
COC(=O)NC(CCc1ccccc1)C(C(=O)OC)C(=O)OC (stereo not given)	none
O=C(O)Cc1sc(-c2ccccc2Cl)nc1-c1ccccc1	none
COc1cccc2c1C(=O)c1c(O)c3c(c(O)c1C2=O)C[C@](O)(C(C)=O)C[C@H]3O[C@@H]1C[C@H](N)[C@H](O)[C@H](C)O1	none
CN1/C(=C\C=N\NC(=O)c2ccc(O)cc2)C(C)(C)c2ccccc21	none
Cc1ccc(C(=O)NC(=S)/C=C2\N(C)c3ccccc3C2(C)C)cc1	ERK EGF block 25µM
COCC(=O)N1CCC2(CCCN(C(=O)Nc3ccc(OC)cc3)C2)CC1	none
Cc1ccc2oc(=O)c3c4cc(O)c(O)c(C)c4oc3c2c1	none
Cc1cc(C)[n+](C)n1CC(O)Cn1c2ccccc2c2ccccc21 (stereo not given)	none
Cc1onc(-c2ccccc2)c1C(=O)N/N=C/C=C/c1ccccc1	ERK EGF block 17.8µM
CCCCc1ccc(NC(=S)N2CCN(c3ncccn3)CC2)cc1	none
CN1/C(=C\C=C2/C(=O)Oc3ccccc3C2=O)C(C)(C)c2ccccc21	none
COC1=C(Nc2ccc(OC)cc2)C(=O)c2ccccc2C1=O	ERK EGF block 13µM
CCNC1=C(Cl)C(=O)c2ccccc2C1=O	none
O=C(N/N=C/c1ccco1)c1ccccc1OCc1ccc(Br)cc1	none
COc1ccc2c(c1)[nH]c1c(=O)n(Cc3ccncc3)cnc12	none
CC1=NN(c2ccccc2)C(=O)/C1=C/C=C/c1ccc(N(C)C)cc1	ERK EGF block 7.08µM
COc1ccc2c(c1)[nH]c1c(N3CCSCC3)ncnc12	ERK EGF block 28µM
COc1ccc2c(c1)O[C@@H](c1cccc(C(F)(F)F)c1)[C@H](OC(=O)NCc1ccc3c(c1)OCO3)C2=O	none
O=C(O)c1ccc(COc2ccc3ccccc3c2/C=C2/NC(=O)N(Cc3ccc(F)cc3)C2=O)cc1	ERK EGF block 35.5µM
O=C(N/N=C/c1ccc[nH]1)c1ccc(COc2cccc3cccnc23)cc1	ERK EGF block 25µM
Nc1ncnc2c1nc(Br)n2C1O[C@H]2COP(=O)(O)O[C@@H]2C1O (stereo not given in full)	none
CC(=O)N(c1ccccc1C)C1CCCC1	none
O=c1c(-c2cc(O)c(O)c(O)c2)coc2cc(O)c(O)c(O)c12	none
CS(=O)(=O)N1CCC[C@@]2(CCN(Cc3ccc(C#N)cc3)C2)C1	none
Nc1nc(-c2ccccc2)c(N=Nc2cccc3ccccc23)s1	ERK EGF block 20µM
CC1=NN(c2ccc([N+](=O)[O-])cc2)C(=O)/C1=C\N(C)C	none

Screens from PubChem BioAssay.
